# Cl transport mod: KCC2 (human) Cl- transport modulation. 190,000 tested, 2.2% active. B-score of Tl+ flux slope (higher = more flux/activation; lower = inhibition) at 10 µM. KCC2 cells, thallium flux FluoZin-2 fluorescence. Q9H2X9;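 active = thallium flux slope and its plate-corrected score both differing from the plate sample mean at a set confidence after two filtering rounds, in either direction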;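 also: slope of fluorescence scaled to starting intensity during 10 to 20 s after thallium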
# Measles CPE: protection of cells from measles virus; 140,000 tested, 1.5% active; protection (pct of control), % at 4 µM; Measles virus-infected cells, CPE protection, absorbance; in the data active = protection mostly above about 24%, no sharp cut-off; inactive = mostly below about 26%
# Arbovirus anti: antivirals against arbovirus infection. arbovirus infection cell-based antiviral screen. inhibition, % at 10 µM. 200,000 tested, 0.37% active. AID 1251; in the data active = inhibition above about 30%
# HSV augment: increases HSV replication in cells | HSV replication augmentation in cells, fold increase | maximum fold increase | 220,000 tested, 0.005% active; in the data active = maximum fold increase above about 1.5; tested in PC3 cells
# ROMK primary: human ROMK K+ channel modulation, primary screen. P48048. Tet-inducible ROMK, thallium flux fluorescence; actives lie on both sides. B-score at 10 µM. 130,000 tested, 2% active. AID 1918;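 active = signal ratio slope over the read window, or its plate-corrected B-score, at least 3 SD from the plate mean, either direction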;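 also: B-score of the F/F0 ratio slope over 7 to 12 s after thallium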
# * hit, by the source's call; i = inactive; . = not tested or not shown. Sampled rows, rich in hits. Any-hit rate of the full collection: about 4%.
SMILES,Cl transport mod,Measles CPE,Arbovirus anti,HSV augment,ROMK primary
CCN1C/C(=C/c2cccc([N+](=O)[O-])c2)C(=O)/C(=C/c2cccc([N+](=O)[O-])c2)C1,0.58,0,-37,i,0.1
Cc1ccc2c(c1)c1c(n2CC(O)Cn2c(C)nc3ccccc32)C(=O)CCC1 (centres undefined),0.043,24,37*,i,.
C=CCN(C(=O)c1cccc(N2C(=O)C3CC=CC(C)C3C2=O)c1)c1ccccc1 (centres undefined),-1.2,.,30*,i,-0.21
COc1ccc(C(=O)Nc2cc(Cl)ccc2C(=O)O)cc1,-2.1,.,47*,i,0.043
C/C(CCN1CCc2nc(-c3ccccc3)c(-c3ccccc3)cc2C1)=N\O[C@@H](C)c1cc(-c2c(C)cc(C)cc2C)no1,0.77,5,-15,.,-0.43
CCOC(=O)c1nn(-c2ccc(F)cc2)c(C)c1C(C)=O,0.57,46*,-4,i,-0.047
O=C(/C=C\Nc1ccc2c(c1)OCO2)c1ccc(Cl)s1,-0.028,.,-27,i,-0.016
Cc1nnc(N(C)C(=O)c2ccccn2)s1,1.7,53*,1,.,.
CN(C)Cc1c(O)c(Cl)cc2c3c(c(=O)oc12)CCCC3,.,14,32*,i,-0.6
O=C1CC(N2CCCN(C3CC(=O)N(c4ccc(F)cc4)C3=O)CC2)C(=O)N1c1ccc(F)cc1 (centres undefined),-0.71,55*,0,i,.
CSc1nnc(C(C)c2ncc(C(F)(F)F)cc2Cl)n1C (centres undefined),.,.,-1,i,0.81
CCOC(=O)CC(=O)Nc1ccc(Br)cc1C(=O)O,0.74,20,2,i,1.2
CCOC(=O)C1CCN(Cc2cnc(Oc3ccc(C(C)(C)C)cc3)s2)CC1,.,4,-3,i,.
COc1ccc(N=Cc2c(O)[nH]c3ccccc23)cc1,-1.3,46*,5,i,.
O=C(CSc1nc2ccccc2[nH]1)Nc1ccc(F)c(F)c1,-1.8,7,14,i,-1.6
COC(=O)c1cn(C(=O)OC)c2ccccc12,.,49*,-5,i,-0.12
OC(Cc1nc2ccccc2[nH]1)c1ccccc1Cl (centres undefined),0.0081,51*,8,i,0.011
CCOC(=O)c1nn(-c2cccc(Cl)c2)c2nc(Nc3ccccc3)cc(=O)n12,0.56,10,34*,i,-0.43
CC1CCC(NC(=O)Cn2c(=O)[nH]c3ccsc3c2=O)CC1 (centres undefined),1.8,20,-1,i,.
COc1ccc(C(=O)Oc2cccnc2)cc1,-1,30,8,i,-0.14
Cc1cc2nccc(-c3ccc(Cl)c([N+](=O)[O-])c3)n2n1,-0.016,.,4,i,-0.97
COc1ccc(N2CCN(C(=O)Cn3c(=O)[nH]c4ccccc4c3=O)CC2)cc1,-1,.,-6,i,-0.21
CCNc1oc(COc2cccc(C)c2)nc1C#N,-0.28,38*,-3,i,0.12
CCCCc1nc(SCc2ccc([N+](=O)[O-])cc2)n[nH]1,-1.1,.,17,i,-1.7
Nc1nc(COc2ccccc2C=O)nc(Nc2ccccc2)n1,2.4,.,.,i,0.44
SMILES,Cl transport mod,Measles CPE,Arbovirus anti,HSV augment,ROMK primary
Cc1noc(C)c1C(=O)NCc1cccs1,0.97,44*,5,i,.
O=C(Cn1c(=O)[nH]c2ccsc2c1=O)NC1CCCCCC1,-4.7*,15,3,i,-0.58
COC(=O)C1CCN(C(c2cc(OC)c(OC)c(OC)c2)c2sc3nc(C)nn3c2O)CC1 (centres undefined),0.72,34*,4,i,.
O=S(=O)(N1CCCCC1)N1CCN(CC(O)COc2ccc3cc(Br)ccc3c2)CC1 (centres undefined),0.29,20,22,i,-0.24
Cc1ccc(CSc2nnc3ccc(-c4ccncc4)nn23)cc1,-1.1,.,9,i,-0.005
Cc1cnc(NC(=O)c2ccc(-c3nc4ccccc4s3)o2)s1,.,18,51*,i,-0.00069
CC1CC2OC(=O)C3(C)CCCC(C)(C23)C1(O)CCc1ccoc1 (centres undefined),0.47,.,.,i,0.062
O=C/C(=C\Nc1ccc(Cl)cn1)c1nc2ccccc2o1,1.1,4,21,i,0.17
COc1ccc(-c2cc(C(=O)OC(C)C(=O)Nc3c(C)n(C)n(-c4ccccc4)c3=O)c3ccccc3n2)cc1 (centres undefined),-1.4,28,8,i,.
Cc1cc(C(=O)N2CCCC(C(=O)c3ccc4ccccc4c3)C2)n(C)n1 (centres undefined),-0.75,.,7,i,0.0065
O=C(O)c1cn(Cc2ccccc2Cl)c2ccc(S(=O)(=O)N3CCOCC3)cc2c1=O,0.0055,.,17,i,-0.049
